Shown are actives, neighbours in structure and some others; about 4.1% of the full set was active somewhere.
hcDAF12 agonist: H. contortus DAF-12 activation, primary screen. HEK293 hcDAF-12 lit1-tk-luc reporter, luminescence; 0% DMSO, 100% Δ7-dafachronic acid. activation, % at 6.8 µM. actives 1.4% (n = 370,000). AID 652067;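 active means activation above the mean of all tested compounds plus 3 SD, cut at about 5.5% in these data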
DAX1 inh-1: blocks DAX1 repression of SF-1 activated StAR promoter | inhibition, % at 6.8 µM | HEK293T StAR-luciferase reporter, SF-1/DAX-1 repression relief | AID 652010 | actives 1.1% (n = 370,000);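 active means inhibition above the mean over all tested compounds plus 3 SD, cut at about 3.6% in these data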;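 further: higher inhibition means more luminescence from relief of DAX-1 repression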
DAX1 inh-2: inhibits human nuclear receptor DAX1. P51843. HEK293 Gal4-DAX1 luciferase reporter, luminescence. inhibition, % at 6.75 µM. actives 0.99% (n = 340,000);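 active means inhibition above the mean over all tested compounds plus 3 SD, cut at about 4.2% in these data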;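 further: inhibition shows as a rise in luminescence from relieved DAX1 repression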
Target sequence (P51843 207-470 limits assumed): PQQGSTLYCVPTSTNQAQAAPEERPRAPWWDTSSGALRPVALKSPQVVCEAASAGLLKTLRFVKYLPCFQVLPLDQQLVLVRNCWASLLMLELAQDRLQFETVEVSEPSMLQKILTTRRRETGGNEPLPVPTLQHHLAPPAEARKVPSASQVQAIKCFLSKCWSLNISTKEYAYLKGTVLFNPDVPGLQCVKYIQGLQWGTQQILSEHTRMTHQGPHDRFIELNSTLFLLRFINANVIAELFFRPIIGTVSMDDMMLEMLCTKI
ssDAF-12 act: activates DAF-12 receptor from parasite S. stercoralis; HEK293 ssDAF-12/GRIP1 lit1-tk-luc reporter, luminescence; % of 3 µM dafachronic acid response; activation, % at 6.8 µM; actives 1% (n = 370,000);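 active means activation above the mean over all tested compounds plus 3 SD, cut at about 0.9% in these data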
hgDAF12 agonist: hgDAF-12 agonism, primary luciferase screen; AID 687014; actives 1.8% (n = 370,000); activation, % at 6.8 µM; HEK293 GAL4-hgDAF12 UAS-luciferase reporter, agonist luminescence; normalized to butyrate control;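 active means activation above a cutoff set at the mean of all screened compounds plus 3 SD, cut at about 10% in these data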
A number is an active result; – = inactive; · = no result given.

SMILES | hcDAF12 agonist | DAX1 inh-1 | DAX1 inh-2 | ssDAF-12 act | hgDAF12 agonist
O=C(c1ccc(-c2ccccc2)cc1)N1CCN(c2ccccc2)CC1 | – | – | 4.8 | – | –
Cc1cccc2c(C(=O)O)c3cccc(C)c3nc12 | – | – | – | 1.3 | –
Cc1noc(C)c1C(=O)Nc1cccc(S(=O)(=O)N2CCCCC2)c1 | – | – | – | – | –
CC(=O)Nc1ccc(NC(=O)c2ccccc2F)cc1 | – | – | – | – | –
Cn1c(CNC(=O)c2ccc(F)cc2)cc2ccccc21 | – | – | 4.3 | 1.0 | –
COCCCNC(=O)c1ccc2sc([C@@H]3O[C@H](CO)[C@H](O)[C@H](O)[C@H]3O)nc2c1 | – | – | · | – | –
O=C(C[n+]1ccc(C(=O)c2ccccc2)cc1)Nc1ccc(C(F)(F)F)cc1 | – | – | – | – | –
Cc1cccc(NC(=O)Nc2ccc(C)c(C)c2)n1 | 6.2 | – | – | – | –
CCOC(=O)CSc1nnc(Cn2c(=O)sc3ccccc32)n1C | – | – | 5.8 | – | –
N#Cc1ccc(CO/N=C/c2ccccc2)cc1 | – | – | – | – | –
Cc1cccnc1NC(=O)COc1ccc2oc3c(c2c1)CCCC3 | – | – | – | – | –
COc1cccc(-c2cc(C(=O)Nc3ccccc3)c3ccccc3n2)c1 | – | – | · | – | –
O=C(N[C@H](C(=O)N1CCC[C@H]1C(=O)NC1CCCC1)c1ccccc1)C1CC1 | – | – | · | – | –
O=C1CCCC(O)=C1N=Nc1ccc(C(=O)O)cc1 | – | – | – | – | –
Cc1cccc(NC(=O)c2ccc(N3CCCCC3)c([N+](=O)[O-])c2)n1 | – | – | – | – | –
O=C(CCc1ccccc1)NC(=S)Nc1ccccc1Br | – | – | 8.4 | – | –
CN(C)c1c(F)cc(C(=O)NCc2ccccc2)cc1F | – | – | 4.3 | – | –
Nc1ccn([C@@H]2O[C@H](C(=O)N[C@H](Cc3ccccc3)C(=O)Nc3ccc4scnc4c3)[C@@H](O)[C@H]2O)c(=O)n1 | – | – | · | – | –
O=C(N/N=C/c1ccc(N2CCOCC2)cc1)c1ccc(O)cc1 | – | – | – | – | –
Cc1cccc2sc(N(CCCN(C)C)C(=O)c3ccc(Cl)s3)nc12 | – | – | – | 0.9 | –
Oc1c(/C=N/c2ccccn2)sc2ccccc12 | – | – | 4.7 | – | –
C[C@]12CCC[C@H](O1)c1c(cc3c(c1O)C(=O)c1c(O)cc(O)cc1C3=O)O2 | – | – | 5.1 | – | –
O=C(O)c1ccccc1C(=O)c1ccc(Sc2ccc(Cl)cc2)c([N+](=O)[O-])c1 | – | – | 8.1 | – | –
Cc1ccc(C(=O)NC(=S)Nc2ccccc2C(F)(F)F)cc1 | – | – | – | – | –
CCCCNC(=O)CO/N=C(\C)c1cc2ccccc2o1 | – | – | – | – | –
SMILES | hcDAF12 agonist | DAX1 inh-1 | DAX1 inh-2 | ssDAF-12 act | hgDAF12 agonist
O=C(CSc1ccc(-c2ccccc2)nn1)N1CCCCC1 | – | – | – | 1.0 | –
CN(C)c1ccc(C(=O)N/N=C/c2ccccn2)cc1 | – | 3.6 | – | – | 12
COc1cccc(CNC(=O)CN2C(=O)CCSc3ccc(S(=O)(=O)N4CCCC4)cc32)c1 | – | – | – | – | –
Cc1cc(N/N=C/c2cccc(Br)c2)nc2ccccc12 | – | – | – | – | –
Fc1ccc(/C=C\c2nccc3c2[nH]c2ccccc23)cc1 | 5.6 | – | – | – | –
O=C(NC(=S)Nc1ccc2[nH]ncc2c1)c1ccccc1 | – | – | – | – | –
COc1ccc(NC(=S)N2CCN(c3ccccc3)CC2)c(OC)c1 | – | – | – | – | –
O=C(COc1ccc(Br)cc1Cl)NC(=O)NC1CCCC1 | – | – | – | – | –
COC(=O)c1sccc1S(=O)(=O)Nc1ccc(C(O)(C(F)(F)F)C(F)(F)F)cc1 | – | – | · | – | –
COc1cc(NC(=O)C2CCCN(S(=O)(=O)c3ccc(Br)s3)C2)cc(OC)c1 (centres undefined) | – | – | · | – | –
Clc1ccc(-c2nnc(-c3cccc4ccccc34)o2)cc1 | – | – | – | – | –
CN(Cc1ccccc1)C(=O)c1ccc(Nc2nc(C(N)Cc3ccc(C(F)(F)F)cc3)cs2)nc1 (centres undefined) | – | – | · | – | –
CCCc1cc(C(=O)Nc2ccc(F)cc2F)no1 | – | – | – | – | 13.0
CCc1cccc2c(C(=O)CN3C(=O)NC4(CCCCC4)C3=O)c[nH]c12 | – | 3.9 | – | – | –
Cc1cc(C)cc(NC(=O)N2CCN(Cc3nc4ccccc4c(=O)[nH]3)CC2)c1 | – | – | · | – | –
O=C(O)c1[nH]c2ccccc2c1NS(=O)(=O)c1ccc(F)cc1 | – | – | – | – | –
CCSc1nnc2nc3[nH]c4c(C)cccc4c3nn12 | – | – | · | 1.5 | –
O=C(Nc1ccccc1)c1cnc2n(c1=O)CCS2 | 6.1 | – | – | – | –
O=C(COC(=O)Cn1cnc2ccccc2c1=O)Nc1cc(Cl)ccc1[N+](=O)[O-] | 5.6 | – | – | – | –
CCN(CC)c1ccc(C(=O)OCC(=O)Nc2sccc2C#N)cc1 | – | – | – | – | 11
Nc1ncnc(N)c1N=Nc1ccccc1 | – | – | – | – | –
O=C(N/N=C/c1ccc2c(c1)OCO2)c1ccc2c(c1)OCO2 | – | 4.0 | – | – | –
COC(=O)C1=C(NC(=O)c2ccc(C)cc2)CCS1 | – | – | – | 1.9 | –
CCOC(=O)C1=C(C(=O)OCC)C2N(Cc3ccc(Br)cc3)c3ccccc3[C@@]23C[C@@H](C(=O)OC)N(S(=O)(=O)c2ccc(C(F)(F)F)cc2)C3=N1 (some centres undefined) | – | – | · | – | –
O=[N+]([O-])c1cccc(NC(=S)N2CCCC2)c1 | – | – | – | – | –
Cc1ccc(Sc2ncccc2C(=O)N(C)Cc2cccs2)c(C)c1 | – | – | 4.6 | – | –
C[C@H](O)[C@@H]1CN2CCc3c([nH]c4c(-c5ccccc5)cccc34)[C@@H]2C[C@@H]1N(C)C(=O)NC1CCCCC1 | – | – | · | – | –

Assay outcomes from PubChem BioAssay.
